# Experimental data: PubChem BioAssay (EPA / NIEHS)
# Several values for one entry are separate records, joined by “and”; a condition that tells them apart may be missing. Equal values may be shown once. Results filed as inconclusive are left out. Activity calls are given as the source filed them. Rule for the calls, unless noted: active = hit-call score of the fitted dose curve at least 0.9, where 1 is the maximum; inactive = score below 0.9.
# Key:
# [1] = BSK_3C_uPAR: BioMAP Diversity Plus: 3C Assay for Urokinase-type plasminogen activator receptor (uPAR) Biomarker Activity (AID 2282998); details: BioMAP 3C HUVEC, uPAR biomarker ELISA; actives raise or lower the signal
# In short: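 Human umbilical vein endothelial primary cells were exposed to test chemical for 24 h. Cell-surface uPAR was then quantified by ELISA, and responses were fitted bidirectionally against DMSO as negative control and baseline.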
# [2] = BSK_4H_Eotaxin3: BioMAP Diversity Plus: 4H Assay for Eotaxin 3 Biomarker Activity (AID 2283000); details: primary human endothelial cells (HUVEC); actives raise or lower the signal;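 for outcome: CCL26 protein level quantified by ELISA in parallel with SRB cytotoxicity check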
# In short: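 ELISA quantitation of CCL26 (Eotaxin-3) protein from chemically dosed human vascular endothelial cells at 24 h; increases and decreases both scored relative to DMSO-treated baseline.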
# [3] = read-out: Monocyte Chemoattractant Protein-1 (MCP1), CCL2 (gene 6347); assay: BSK_4H_MCP1: BioMAP Diversity Plus: 4H Assay for Monocyte Chemoattractant Protein-1 (MCP1) Biomarker Activity (AID 2283018); details: primary human endothelial cells (HUVEC); actives raise or lower the signal
# In short: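 Endothelial cells from umbilical vein were treated with test chemical, then after 24 h MCP-1 levels were quantified by ELISA; endpoint values came from bidirectional fitting with DMSO as baseline of activity.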
# [4] = read-out: Monokine induced gamma interferon (MIG), CXCL9 (gene 4283); assay: BSK_3C_MIG: BioMAP Diversity Plus: 3C Assay for Monokine induced gamma interferon (MIG) Biomarker Activity (AID 2283021); details: primary human endothelial cells (HUVEC); actives raise or lower the signal;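 for AC50: MIG protein level measured by immunoassay in the treated endothelial cultures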
# In short: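 Endothelial primary cells (human umbilical vein) are dosed with test chemical in the 3C system. MIG levels are measured by ELISA at 24 h and fitted in both directions relative to DMSO.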
# [5] = BSK_3C_SRB: Viability Assessment in the BioMAP Diversity Plus: 3C Assay (AID 2283023); details: primary human endothelial cells (HUVEC);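 note: fitted both ways against DMSO so a hit may be signal rise or drop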
# In short: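 Overt cytotoxicity is gauged in parallel confluent HUVEC cultures by SRB total-protein staining at the time of biomarker measurement, 24 h after dosing. Gain or loss of signal is fitted versus DMSO.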
# [6] = BSK_BE3C_SRB: Viability Assessment in the BioMAP Diversity Plus: BE3C Assay (AID 2283028); details: primary human bronchial epithelial cells
# In short: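 SRB total-protein staining (0.1%, after TCA fixation) of chemically dosed human bronchial epithelial primary cells at 24 h; DMSO serves as the negative control for bidirectional curve fitting.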
# [7] = read-out: Monokine induced gamma interferon (MIG), CXCL9 (gene 4283); assay: BSK_BE3C_MIG: BioMAP Diversity Plus: BE3C Assay for Monokine induced gamma interferon (MIG) Biomarker Activity (AID 2283035); details: primary human bronchial epithelial cells; actives raise or lower the signal;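 note: MIG protein measured by ELISA in BE3C cultures after 24 h of dosing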
# In short: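 hu bronchial epithelial 1° cells, 24 h cpd; MIG by ELISA; bidirectional fit, DMSO = baseline.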
# [8] = read-out: Plasminogen activator inhibitor-1 (PAI1), SERPINE1 (gene 5054); assay: BSK_BE3C_PAI1: BioMAP Diversity Plus: BE3C Assay for Plasminogen activator inhibitor-1 (PAI1) Biomarker Activity (AID 2283037); details: primary human bronchial epithelial cells; actives raise or lower the signal
# In short: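 Values derive from bidirectional fitting against DMSO baseline of PAI-1 levels, measured by ELISA in human bronchial epithelial cells 24 h after compound addition.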
# [9] = read-out: Urokinase-type plasminogen activator receptor (uPAR), PLAUR (gene 5329); assay: BSK_BE3C_uPAR: BioMAP Diversity Plus: BE3C Assay for Urokinase-type plasminogen activator receptor (uPAR) Biomarker Activity (AID 2283039); details: primary human bronchial epithelial cells; actives raise or lower the signal;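 note: uPAR protein level measured by ELISA on the cells; cells exposed to compound for one day before measurement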
# In short: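 Steps: dose human primary bronchial epithelial cells, incubate 24 h, measure uPAR by ELISA, then fit gain- or loss-of-signal response bidirectionally relative to DMSO.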
# [10] = read-out: Tissue plasminogen activator (tPA), PLAT (gene 5327); assay: BSK_BE3C_tPA: BioMAP Diversity Plus: BE3C Assay for Tissue plasminogen activator (tPA) Biomarker Activity (AID 2283041); details: primary human bronchial epithelial cells; actives raise or lower the signal;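 note: tPA level quantified by ELISA one day after compound addition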
# In short: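 Gain- or loss-of-signal in tPA, measured by ELISA, derived by bidirectional fitting against DMSO. Cells: human primary bronchial epithelial; read at 24 h after chemical dosing.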
# [11] = read-out: Interleukin-8 (IL8), CXCL8 (gene 3576); assay: BSK_CASM3C_IL8: BioMAP Diversity Plus: CASM3C Assay for Interleukin-8 (IL8) Biomarker Activity (AID 2283042); details: primary human coronary artery smooth muscle cells; actives raise or lower the signal;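 note: IL-8 protein level quantified by ELISA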
# [12] = read-out: Human Leukocyte Antigen - DR isotype (HLADR), HLA-DRA (gene 3122); assay: BSK_CASM3C_HLADR: BioMAP Diversity Plus: CASM3C Assay for Human Leukocyte Antigen - DR isotype (HLADR) Biomarker Activity (AID 2283043); details: primary human coronary artery smooth muscle cells; actives raise or lower the signal;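 note: cell-surface HLA-DR protein level quantified by ELISA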
# [13] = read-out: Macrophage colony-stimulating factor (MCSF), CSF1 (gene 1435); assay: BSK_CASM3C_MCSF: BioMAP Diversity Plus: CASM3C Assay for Macrophage colony-stimulating factor (MCSF) Biomarker Activity (AID 2283044); details: primary human coronary artery smooth muscle cells; actives raise or lower the signal;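 note: M-CSF protein amount quantified by ELISA after 24 h exposure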
# [14] = read-out: Low-density lipoprotein receptor (LDLR), LDLR (gene 3949); assay: BSK_CASM3C_LDLR: BioMAP Diversity Plus: CASM3C Assay for Low-density lipoprotein receptor (LDLR) Biomarker Activity (AID 2283045); details: primary human coronary artery smooth muscle cells; actives raise or lower the signal;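 note: LDLR protein level on the cell surface quantified by ELISA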
# [15] = read-out: Monocyte Chemoattractant Protein-1 (MCP1), CCL2 (gene 6347); assay: BSK_CASM3C_MCP1: BioMAP Diversity Plus: CASM3C Assay for Monocyte Chemoattractant Protein-1 (MCP1) Biomarker Activity (AID 2283046); details: primary human coronary artery smooth muscle cells; actives raise or lower the signal
# [16] = ATG_Sox_CIS: Attagene CIS-FACTORIAL HepG2 Assay for human SRY-box transcription factor (SOX) (AID 2282960); details: HepG2 Attagene cis-factorial SOX reporter, mRNA; actives raise or lower the signal
# In short: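 Reporter transcripts, measured by RT-PCR and capillary electrophoresis of labelled fragments, report endogenous SOX transcription factor activity. Transiently transfected human HepG2 cells receive chemical for 24 h; changes in either direction are fitted relative to DMSO.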
# [17] = target: Nuclear receptor subfamily 1 group I member 2 (Homo sapiens) (UniProt O75469); assay: ATG_PXR_TRANS: Attagene TRANS-FACTORIAL HepG2 Assay for human Pregnane X Receptor (PXR) (AID 2283008; active = hit-call score of the fitted dose curve at least 0.9, where 1 is the maximum)
# In short: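 Trans-factorial format: exogenous NR-Gal4 fusion activity, not endogenous factor, in transfected human HepG2 liver cells. After 24 h dosing, RNA isolated, reverse-transcribed, amplified and resolved by capillary electrophoresis; induction scored versus DMSO.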
# [18] = ATG_GLI_CIS: Attagene CIS-FACTORIAL HepG2 Assay for human Zinc Finger Protein GLI1 (AID 2282945); details: HepG2, Attagene cis-factorial reporter mRNA, GLI element; actives raise or lower the signal
# In short: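 HepG2 cells transiently transfected with cis-promoter multiplexed reporter units report endogenous transcription factor activity. After 24 h chemical exposure, reporter mRNA was quantified by RT-PCR, 6-FAM labelling, HpaI digestion and capillary electrophoresis, with bidirectional fitting against DMSO.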
# [19] = target: Nuclear receptor subfamily 4 group A member 2 (Homo sapiens) (UniProt P43354); assay: ATG_NURR1_TRANS: Attagene TRANS-FACTORIAL HepG2 Assay for human Nuclear Receptor Related Protein 1 (NURR1) (AID 2282985; active = hit-call score of the fitted dose curve at least 0.9, where 1 is the maximum); details: HepG2 Attagene TRANS reporter, mRNA readout
# In short: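 Chimeric NR-Gal4 fusion activity measured in HepG2 after 24 h treatment. Reporter transcripts detected by RT-PCR and capillary electrophoresis fluorescence; positive-direction curve fitting against DMSO.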
# [20] = target: Retinoic acid receptor RXR-alpha (Homo sapiens) (UniProt P19793); assay: ATG_RXRa_TRANS: Attagene TRANS-FACTORIAL HepG2 Assay for human Retinoid X Receptor alpha (RXRa) (AID 2283012; active = hit-call score of the fitted dose curve at least 0.9, where 1 is the maximum)
# In short: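 Measures exogenous chimeric NR-GAL4 activity in transfected HepG2 liver cells after 24 h of dosing. Induced reporter mRNA was detected by RT-PCR with capillary electrophoresis, and gain of signal was analysed against DMSO.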
# Nuclear receptor subfamily 4 group A member 2 (Homo sapiens), sequence (P43354 whole entry, looked up, the tested form may be a part): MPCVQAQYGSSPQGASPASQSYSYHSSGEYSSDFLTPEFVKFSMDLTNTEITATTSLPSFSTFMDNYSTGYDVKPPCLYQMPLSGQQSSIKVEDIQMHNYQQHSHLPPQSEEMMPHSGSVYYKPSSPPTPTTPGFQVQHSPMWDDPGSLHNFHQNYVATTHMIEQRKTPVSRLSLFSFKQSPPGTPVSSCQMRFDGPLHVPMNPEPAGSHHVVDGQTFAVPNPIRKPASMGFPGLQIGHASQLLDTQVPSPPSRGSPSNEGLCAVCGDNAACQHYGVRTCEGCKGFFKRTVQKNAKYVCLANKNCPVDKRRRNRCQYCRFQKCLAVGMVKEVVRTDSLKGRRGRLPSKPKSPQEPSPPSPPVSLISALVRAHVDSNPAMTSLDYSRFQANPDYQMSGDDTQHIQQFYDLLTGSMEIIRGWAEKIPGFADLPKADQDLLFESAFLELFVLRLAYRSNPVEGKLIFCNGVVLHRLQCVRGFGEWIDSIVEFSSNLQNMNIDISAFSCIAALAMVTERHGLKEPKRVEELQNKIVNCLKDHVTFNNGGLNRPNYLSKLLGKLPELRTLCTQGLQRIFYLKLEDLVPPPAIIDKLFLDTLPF
# Retinoic acid receptor RXR-alpha (Homo sapiens), sequence (P19793 whole entry, looked up, the tested form may be a part): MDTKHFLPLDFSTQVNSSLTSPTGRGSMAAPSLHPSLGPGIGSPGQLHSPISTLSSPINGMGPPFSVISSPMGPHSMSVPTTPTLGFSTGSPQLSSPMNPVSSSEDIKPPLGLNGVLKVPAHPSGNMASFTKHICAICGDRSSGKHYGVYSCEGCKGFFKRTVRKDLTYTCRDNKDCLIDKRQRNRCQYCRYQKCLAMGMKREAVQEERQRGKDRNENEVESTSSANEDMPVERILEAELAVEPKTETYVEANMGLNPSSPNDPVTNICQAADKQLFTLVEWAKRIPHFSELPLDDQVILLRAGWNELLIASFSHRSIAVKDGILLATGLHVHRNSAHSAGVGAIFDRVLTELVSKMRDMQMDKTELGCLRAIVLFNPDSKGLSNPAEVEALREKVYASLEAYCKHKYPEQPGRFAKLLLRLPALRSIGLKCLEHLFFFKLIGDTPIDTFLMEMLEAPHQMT
# Nuclear receptor subfamily 1 group I member 2 (Homo sapiens), sequence (O75469 whole entry, looked up, the tested form may be a part): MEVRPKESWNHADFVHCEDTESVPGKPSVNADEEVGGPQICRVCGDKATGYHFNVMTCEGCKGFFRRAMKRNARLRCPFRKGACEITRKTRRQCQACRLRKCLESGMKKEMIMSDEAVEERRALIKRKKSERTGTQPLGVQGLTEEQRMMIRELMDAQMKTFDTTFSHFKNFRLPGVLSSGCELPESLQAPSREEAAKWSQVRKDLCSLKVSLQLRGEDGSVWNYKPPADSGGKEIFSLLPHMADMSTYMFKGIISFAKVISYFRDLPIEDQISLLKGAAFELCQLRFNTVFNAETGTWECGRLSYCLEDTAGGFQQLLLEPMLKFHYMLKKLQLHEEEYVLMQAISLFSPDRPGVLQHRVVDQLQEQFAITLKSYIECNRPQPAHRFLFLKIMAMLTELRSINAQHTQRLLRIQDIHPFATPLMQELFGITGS
smiles,measurement,setting,value
COc1ccc(C(=O)c2ccccc2O)c(O)c1,AC50,[1],17.3 µM (active) and 20 µM (active)
same,AC50,[2],10 µM (active) and 14.4 µM (active)
same,outcome,[3],inactive
same,outcome,[4],inactive
same,AC50,[5],12.6 µM (active) and 13.7 µM (active)
same,outcome,[6],inactive
same,outcome,[7],inactive
same,AC50,[8],24.5 µM (active) and 27.2 µM (active)
same,outcome,[9],inactive
same,outcome,[10],inactive
same,outcome,[11],inactive
same,AC50,[12],10.9 µM (active) and 5.66 µM (active)
same,outcome,[13],inactive
same,outcome,[14],inactive
same,outcome,[15],inactive
CCC[Si](OC(C)=O)(OC(C)=O)OC(C)=O,outcome,[1],inactive
same,outcome,[2],inactive
same,outcome,[3],inactive
same,outcome,[4],inactive
same,outcome,[5],inactive
same,outcome,[6],inactive
same,outcome,[7],inactive
same,outcome,[8],inactive
same,outcome,[9],inactive
same,outcome,[10],inactive
same,outcome,[11],inactive
same,outcome,[12],inactive
same,outcome,[13],inactive
same,outcome,[14],inactive
same,outcome,[15],inactive
CN(C)CCC(c1ccc(Cl)cc1)c1ccccn1 (centres undefined),outcome,[16],inactive
same,outcome,[1],inactive
same,outcome,[2],inactive
same,outcome,[17],inactive
same,AC50,[3],12 µM (active)
same,outcome,[4],inactive
same,outcome,[5],inactive
same,outcome,[6],inactive
same,outcome,[7],inactive
same,outcome,[8],inactive
same,outcome,[9],inactive
same,outcome,[10],inactive
same,outcome,[11],inactive
same,outcome,[12],inactive
same,outcome,[13],inactive
same,outcome,[14],inactive
same,outcome,[15],inactive
Cc1c(C(N)=O)cc([N+](=O)[O-])cc1[N+](=O)[O-],outcome,[1],inactive
same,outcome,[2],inactive
same,outcome,[3],inactive
same,outcome,[4],inactive
same,outcome,[5],inactive
same,outcome,[6],inactive
same,outcome,[7],inactive
same,outcome,[8],inactive
same,outcome,[9],inactive
same,outcome,[10],inactive
same,outcome,[11],inactive
same,outcome,[12],inactive
same,outcome,[13],inactive
same,outcome,[14],inactive
same,outcome,[15],inactive
CC1=C(CC=O)C(C)(C)CCC1,outcome,[18],inactive
same,outcome,[19],inactive
same,AC50,[17],1.38 µM (active)
same,outcome,[20],inactive
CCCCCCCCCCCCCC,outcome,[18],inactive
same,outcome,[16],inactive
same,outcome,[19],inactive
same,outcome,[17],inactive
same,outcome,[20],inactive
CCC(C)NC(N)=O (centres undefined),outcome,[18],inactive
same,outcome,[16],inactive
same,outcome,[19],inactive
same,outcome,[20],inactive
CC(C)C1OCCN1CCOC(=O)NCCCCCCNC(=O)OCCN1CCOC1C(C)C (centres undefined),outcome,[1],inactive
same,outcome,[2],inactive
same,outcome,[3],inactive
same,outcome,[4],inactive
same,outcome,[5],inactive
same,outcome,[6],inactive
same,outcome,[7],inactive
same,outcome,[8],inactive
same,outcome,[9],inactive
same,outcome,[10],inactive
same,outcome,[11],inactive
same,outcome,[12],inactive
same,outcome,[13],inactive
same,outcome,[14],inactive
same,outcome,[15],inactive
COC(=O)c1ccccc1,outcome,[18],inactive
same,outcome,[16],inactive
same,outcome,[19],inactive
same,outcome,[17],inactive
same,outcome,[20],inactive
CCCCCCCCCCC1CO1 (centres undefined),outcome,[16],inactive
same,outcome,[19],inactive
same,AC50,[1],33.7 µM (active)
same,AC50,[2],36.9 µM (active)
same,outcome,[17],inactive
same,outcome,[20],inactive
same,AC50,[3],33.8 µM (active)
same,AC50,[4],34.4 µM (active)
same,AC50,[5],35.2 µM (active)
same,outcome,[6],inactive
same,outcome,[7],inactive
same,outcome,[8],inactive
same,outcome,[9],inactive
same,outcome,[10],inactive
same,outcome,[11],inactive
same,outcome,[12],inactive
same,outcome,[13],inactive
same,outcome,[14],inactive
same,AC50,[15],6.3 µM (active)
